Source: PubChem BioAssay AID2284382 (EPA ToxCast)
Inconclusive results are not listed. Calls of active or inactive are those of the source. Rule for the calls: active = hit-call score of the fitted dose curve at least 0.9, where 1 is the maximum; inconclusive = response in the unintended direction; inactive = score below 0.9.

assay: CCTE_Mundy_HCI_iCellGABA_NOG_NeuriteLength: CCTE's Neurite Outgrowth Assay in iCellGABA cells for Neurite Length, Mundy Lab
Description: CCTE_Mundy_HCI_iCellGABA_NOG is a multiplexed, cell-based-readout assay that uses iCell GABANeurons from FUJIFILM Cellular Dynamics, Inc. (FCDI), human GABAergic enriched neurons derived from induced pluripotent stem (iPS) cells, with measurements taken at 50.33 hours after chemical dosing in a microplate: 96-well plate.CCTE_Mundy_HCI_iCellGABA_NOG_NeuriteLength is one of four components of the CCTE_Mundy_HCI_iCellGABA_NOG assay. It measures neurite outgrowth related to neurite length using High Content Imaging of fluorescently labelled markers.Data from the assay component CCTE_Mundy_HCI_iCellGABA_NOG_NeuriteLength was analyzed at the endpoint CCTE_Mundy_HCI_iCellGABA_NOG_NeuriteLength in the positive analysis fitting direction relative to DMSO as the negative control and baseline of activity. Using a type of morphology reporter, loss-of-signal activity can be used to understand developmental effects.
Exposure starts 2 hours post-plating by adding 10 ul of the working solution to 90 ul of media in the wells for a 1/10 dilution. Forty-eight hours after chemical treatment cells are fixed by direct addition of 100 ul of warm (37C) Dulbecco's phosphate buffered saline (DPBS) fixative solution containing 8% paraformaldehyde, 8% sucrose, and 0.1% of 3 mg/ml Hoechst 33342 into each well. Primary antibodies are prepared by dilution in Immunocytochemical Staining Buffer (ISB), 10X Dulbecco's PBS, 0.1% Saponin, 5% Bovine Serum Albumin, 0.5% NaN3 (Sodium Azide) and betaIII-tubulin (rabbit anti-betaIII-tubulin, 1:800) followed by Alexa Fluor-488 secondary (1:500) to label neuronal cell bodies and neurites. A Cellomics ArrayScan VTi HCS Reader is used for automated image acquisition and analysis of neurite outgrowth.

| SMILES | outcome | AC50 |
| --- | --- | --- |
| CCCSP(=O)(OCC)Oc1ccc(Br)cc1Cl (stereo unspecified) | inactive |  |
| CCOP(=S)(OCC)Oc1ccc2c(C)c(Cl)c(=O)oc2c1 |  | 58 µM (active) |
| CCOC(=O)CC(SP(=O)(OC)OC)C(=O)OCC (stereo unspecified) | inactive |  |
| CCOP(=S)(OCC)SCSC(C)(C)C | inactive |  |
| CCOP(=S)(Oc1cnc(C(C)(C)C)nc1)OC(C)C (stereo unspecified) | inactive |  |
| CCCSP(=O)(OCC)SCCC | inactive |  |
| COP(=O)(OC)O/C(=C\Cl)c1cc(Cl)c(Cl)cc1Cl |  | 60.7 µM (active) |
| COP(=O)(OC)OC(Br)C(Cl)(Cl)Br (stereo unspecified) |  | 11.6 µM (active) |
| COP(=O)(OC)OC=C(Cl)Cl | inactive |  |
| CCOP(=S)(OCC)SCSCC | inactive |  |
| CCOP(=S)(OCC)Oc1nc(Cl)c(Cl)cc1Cl |  | 24.3 µM (active) |
| CNC(=O)CSP(=S)(OC)OC | inactive |  |
| COP(=O)(OC)C(O)C(Cl)(Cl)Cl (stereo unspecified) |  | 50 µM (active) |
| CCCCSP(=O)(SCCCC)SCCCC | inactive |  |
| CCOP(=O)(SC(C)CC)N1CCSC1=O (stereo unspecified) | inactive |  |
| CCOC(=O)CC(SP(=S)(OC)OC)C(=O)OCC (stereo unspecified) |  | 78.6 µM (active) |
| CNC(=O)CSP(=O)(OC)OC | inactive |  |
| COP(=O)(OC)O/C(C)=C/C(=O)N(C)C | inactive |  |
| CCN(CC)c1nc(C)cc(OP(=S)(OC)OC)n1 |  | 78.8 µM (active) |
| CCOP(=S)(OCC)OC(Cl)C(Cl)(Cl)Cl (stereo unspecified) |  | 29.9 µM (active) |
| COP(=S)(OC)SCN1C(=O)c2ccccc2C1=O |  | 67.2 µM (active) |
